# HIF-2a inh = inhibitors of HIF-2a | 786-0 RCC cells HIF-2a reporter, luciferase luminescence, overnight | inhibition, % at 18.8 µM | 360,000 compounds, 0.72% hits | AID 624352;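 active = inhibition of the luminescence signal of 40% or more relative to plate controls, in a single-dose primary screen at 18.75 µM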
# KKLEB cytotox = reduces viability of KKLEB cystic fibrosis airway cells | KKLEB CF airway cells viability, ATPlite luminescence, overnight; active compounds read low; cells stimulated with P. aeruginosa culture filtrate | activity change (cytotoxicity), % at 5 µM | AID 602141 | 360,000 compounds, 0.36% hits;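 active = corrected activity change at or below -50% at 5 µM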
# Peg3 prom inh = Peg3 promoter activity inhibition. inhibition, % at 20 µM. HeLa PEG-Prom luciferase reporter, luminescence, overnight. 360,000 compounds, 1.7% hits. AID 588405;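 active = inhibition of at least 50% at 20 µM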
# CF NFkB inh = inhibitors of cystic fibrosis induced NF-kB; KKLEB NF-kB-GFP reporter, PAF-induced, GFP fluorescence overnight; inhibition, % at 5 µM; 360,000 compounds, 0.86% hits; AID 588850;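 active = at least 50% inhibition at 5 µM, scaled per plate between neutral and stimulator controls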;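 note: PAF is a Pseudomonas aeruginosa culture filtrate used as stimulus; plate controls were PAF-stimulated DMSO wells for no effect and unstimulated DMSO wells for full effect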
# TROY signal inh = blocks TROY-dependent signaling in reporter cells. Q293 LMP1-TROYcd NF-kB luciferase reporter, 4 h. inhibition, % at 10 µM. AID 1347056. 360,000 compounds, 0.98% hits;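 active = compounds whose plate-normalised and pattern-corrected inhibition of the luciferase reporter signal at the single screening dose is 50% or more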
# TWEAK-Fn14 inh = inhibitors of TWEAK-Fn14 interaction signaling. TWEAK-stimulated Fn14 reporter cells, luciferase luminescence, 8 h. inhibition, % at 10 µM. 360,000 compounds, 2% hits. AID 1159606; in the data active = inhibition above about 50%
# Mdm2 MdmX conf = Mdm2/MdmX (human) interaction inhibition, confirmed; 740 compounds, 99% hits; inhibition, % at 8 µM; SaOS-2 split-luciferase Mdm2/MdmX complementation, luminescence; shares compounds with HIF-2a inh;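 active = mean inhibition of the luminescence signal across two replicates at or above 26 percent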
# HIF-2a conf = confirmation of HIF-2a inhibitors; 786-0 RCC cells, HIF-2a luciferase reporter luminescence, overnight; inhibition, % at 18.8 µM; shares compounds with HIF-2a inh; 1,800 compounds, 56% hits;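 active = mean inhibition across four replicates of at least 40 percent at the single tested concentration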
# HIF-1a cs = counter-screen for HIF-2a inhibitors: HIF-1a inhibition in MiaPaCa-2 cells; inhibition, % at 18.8 µM; MiaPaCa-2 HIF-1a luciferase reporter, desferoxamine, overnight; shares compounds with HIF-2a inh; 1,800 compounds, 72% hits; AID 651589;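 active = mean inhibition of the reporter signal across four replicates at the single tested dose of 50% or more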
# The depositor's hits bear a star; · = not tested or not shown. This is a sample that favours compounds with a hit; in the whole collection about 4% have one here.
SMILES,HIF-2a inh,KKLEB cytotox,Peg3 prom inh,CF NFkB inh,TROY signal inh,TWEAK-Fn14 inh,HIF-2a conf,HIF-1a cs,others
C=CCn1c(Cn2c(-c3cnccn3)nc3ccccc32)nc2ccccc21,14,·,·,·,4,-11,·,·,
CCS(=O)(=O)c1ncc(Cl)c(C(=O)Nc2ccc(S(=O)(=O)N3CCCC(C)C3)cc2)n1 (stereo not drawn),89*,-109*,105*,97*,85*,96*,98*,106*,Mdm2 MdmX conf=103*
CC1=CC(=O)CC(C)(C)C1(O)/C=C/C(C)=C/C(=O)O (stereo not drawn),6,4,8,-1,6,-11,·,·,
CC(=O)NCC(c1cccs1)S(=O)(=O)c1ccc(F)cc1 (stereo not drawn),13,11,0,1,4,-1,·,·,
CCOC(=O)c1ccc(N2C(=O)c3n[nH]c(C)c3C2c2cccnc2)cc1 (stereo not drawn),16,-5,34,4,-10,-14,·,·,
CCCC(=O)NC(c1ccc(Cl)cc1Cl)c1ccc2cccnc2c1O (stereo not drawn),12,-7,59*,-9,34,12,·,·,Mdm2 MdmX conf=85*
Cc1cc(NC(=O)CN(C)S(=O)(=O)c2cnc[nH]2)ccc1Br,-31,-1,-12,10,-9,-15,·,·,
CCCC(=O)NC(c1ccccc1OC)c1ccc2cccnc2c1O (stereo not drawn),25,0,58*,6,7,20,·,·,Mdm2 MdmX conf=87*
Cc1ccc(C(=O)c2cccc(N)c2)cc1C,84*,-14,-19,-8,32,52*,93*,56*,
CCC1CCCCN1S(=O)(=O)c1ccc(NC(=O)c2nc(S(C)(=O)=O)ncc2Cl)cc1 (stereo not drawn),75*,-74*,107*,87*,83*,77*,100*,101*,
Fc1cccc(-c2oncc2-c2nnnn2-c2ccc(Cl)cc2)c1,12,-2,7,12,4,-14,·,·,
O=C(Nc1ccc(Cl)cc1)c1ccc(CN2CCc3ccccc3C2)cc1,-199,11,-205,-1,-29,20,·,·,
Nc1ccc(-c2nnn(CC(=O)N3CCCCC3)n2)cc1,49*,-2,-3,5,1,14,48*,18,
O=C(COC(=O)c1ccc(NS(=O)(=O)c2ccc(F)c(F)c2)cc1)NCC1CCCO1 (stereo not drawn),45*,9,14,-5,-4,-9,-9,13,
CC(=O)Nc1cccc(-c2cc(NC=O)c3ncc(-c4cccc(C(C)=O)c4)n3c2)c1,14,-25,44,48,3,32,·,·,
CCCOc1cccc(-c2cc(C(=O)N/N=C/c3cccnc3)c3ccccc3n2)c1,-144,-12,-44,-4,21,-29,·,·,
C#CCN1C=CC(=O)[C@@H](OC(=O)NCCC)[C@H]1c1ccccc1Br,0,9,1,2,9,15,·,·,
COc1ccc(Cn2nnnc2C(c2cc3cccc(C)c3[nH]c2=O)N2CCN(C)CC2)cc1 (stereo not drawn),41*,-5,12,-24,5,13,-3,10,
O=C(CCNC(=O)c1ccccc1Cl)Nc1ccc(S(=O)(=O)Nc2ncccn2)cc1,20,3,5,-1,9,1,·,·,
COc1cc(OC)cc(-c2nnc(Nc3nc4c(F)cccc4s3)o2)c1,72*,-1,-18,7,-2,0,85*,-23,
CCc1ccc(-c2nc(NC(=O)c3ccc(OCC(=O)Nc4ccc(F)cc4)c(OC)c3)sc2C)cc1,8,0,11,-12,-5,-33,·,·,
O=C1Nc2ccccc2/C1=C/C(=O)c1cccs1,54*,-20,39,35,17,20,37,42,
CCn1c(=O)n(CC)c2cc(S(=O)(=O)NCCOc3ccccc3)c(C)cc21,10,-11,17,1,10,1,·,·,
O=C(CCCSc1nc2ccccc2s1)NC1=NCCS1,72*,0,-83,2,19,-13,85*,47,
COc1ccc(OCC(=O)N/N=C/c2ccc(O[C@@H]3O[C@H](CO)[C@@H](O)[C@H](O)[C@H]3O)cc2)cc1,-8,2,4,14,-3,-7,·,·,
